Potency and outcome data for eleven molecules are collected here from PubChem BioAssay (NCATS).

Assay [1] in a line: Cell Viability - LYMP2-002 (AID 977). Also: potency is read from the fitted curve at half-maximal effect. A digest of the protocol: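 Human lymphoblastoid cells, 2500/well, complete medium; 5 h 37 C settle; compound 24 h 37 C; CellTiter-Glo, 30 min RT; luminescence. Decrease in ATP = cytotoxicity; AC50 via Hill equation.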
Assay [2] in a line: Cell Viability - LYMP2-006 (AID 978). Also: nearly all actives have a fitted effect of over 60% in size. Also: potency is read from the fitted curve at half-maximal effect. The method, boiled down:
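Potency values are Hill-fit AC50s for decreases in intracellular ATP (CellTiter-Glo luminescence). LYMP2-006 lymphoblastoid cells, 2500 per well, were exposed to compound in complete culture medium for 24 hr at 37 C.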

Assay [3] in a line: Cell Viability - LYMP2-007 (AID 979).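 Also: cells exposed to compound for 24 h before reading; nearly all actives have a fitted effect of over 60% in size.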 Also: potency is read from the fitted curve at half-maximal effect. A digest of the protocol:
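Cells are seeded at 2500 per well and rested 5 hr. Compounds are then added over a concentration series for 24 hr at 37 C. CellTiter-Glo is added for 30 min at room temperature before luminescence reading.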

Assay [4] is described as follows: Cell Viability - LYMP2-008 (AID 980). Also: nearly all actives have a fitted effect of over 60% in size. Also: potency is read from the fitted curve at half-maximal effect. A digest of the protocol: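 Cells seeded at 2500/well and rested 5 hr at 37 C; compounds added over a concentration range and incubated 24 hr at 37 C; CellTiter-Glo added, 30 min at room temperature; luminescence read and AC50 fitted with Hill model.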
The nature of assay [5]: Cell Viability - LYMP2-012 (AID 982).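 Also: cellular ATP by luciferase luminescence where a drop means cytotoxicity; cells exposed to compound for one day before reading; nearly all actives have a fitted effect of over 55% in size.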 Also: potency is read from the fitted curve at half-maximal effect.
Assay [6] is described as follows: Cell Viability - LYMP2-014 (AID 983). Also: nearly all actives have a fitted effect of over 50% in size. Also: potency is read from the fitted curve at half-maximal effect. The method, boiled down:
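Cells are plated at 2500/well and left 5 hr at 37 C. Compounds are added across a concentration range and incubated 24 hr at 37 C in complete medium. CellTiter-Glo is added, and luminescence is read after 30 min at room temperature.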

The nature of assay [7]: Cell Viability - LYMP2-016 (AID 984). Also: nearly all actives have a fitted effect of over 55% in size. Also: potency is read from the fitted curve at half-maximal effect. The method, boiled down: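 Cytotoxicity was scored by luminescent ATP content (CellTiter-Glo) after 24 h compound exposure at 37 C of a human lymphoblastoid line at 2500 cells/well. Concentration-response data were fitted to the Hill equation for AC50.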
Assay [8] can be described thus: Cell Viability - LYMP2-018 (AID 985).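 Also: compound exposure lasted 24 hr at 37 °C; nearly all actives have a fitted effect of over 50% in size.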 Also: potency is read from the fitted curve at half-maximal effect. The method, boiled down: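 Seed 2500 lymphoblastoid cells per well, incubate 5 hr at 37 C, add compound and incubate 24 hr at 37 C, add CellTiter-Glo, wait 30 min at room temperature, then read luminescence.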
A short description of assay [9]: Cell Viability - LYMP2-020 (AID 986). Also: nearly all actives have a fitted effect of over 55% in size. Also: potency is read from the fitted curve at half-maximal effect. A digest of the protocol:
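Seed 2500 cells per well and incubate 5 hr at 37 C. Add compounds at a concentration series and incubate 24 hr at 37 C. Add CellTiter-Glo, wait 30 min at RT, read luminescence, and fit a Hill curve for AC50.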

Assay [10] in a line: Cell Viability - LYMP2-024 (AID 988). Also: nearly all actives have a fitted effect of over 60% in size. Also: potency is read from the fitted curve at half-maximal effect. A digest of the protocol: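 qHTS cytotoxicity, human lymphoblastoid line, complete medium; 24 h cpd treatment, 37 C; CellTiter-Glo ATP luminescence readout; tetraoctylammonium bromide positive control; AC50 via Hill fit.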
Assay [11] is described as follows: Cell Viability - LYMP1-002 - Assay at 24 hr (AID 993). Also: potency is read from the fitted curve at half-maximal effect. The method, boiled down:
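Acute toxicity is measured as concentration-dependent loss of cellular ATP in a human lymphoblastoid line (Coriell LYMP1-002) after 24 h treatment in complete medium. ATP is quantified by luciferase luminescence and AC50 derived by Hill modelling.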

Assay [12] in a line: qHTS Assay for Identification of Small Molecule Inducers of Hypoxia Response (AID 2120; active = well fitted curve in the direction sought with a large enough effect in the signal ratio, with a control signal flat, not every such curve was filed as active; the % refers to the signal ratio). A digest of the protocol:
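Cell-based qHTS for reporter induction: hypoxia response element controlled beta-lactamase in ME-180 cells. Compounds incubated 17 h at 37 degrees C; activity from blue/green (460/530 nm) ratio, inducers ranked by AC50.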
(qHTS replaces the single test concentration by a dilution series.)

Assay [13] can be described thus: Cell Viability - LYMP2-010 (AID 981). Also: nearly all actives have a fitted effect of over 55% in size. Also: potency is read from the fitted curve at half-maximal effect. The method, boiled down: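 Steps: seed 2500 LYMP2-010 cells per well; incubate 5 hr at 37 C; add compound; incubate 24 hr at 37 C; add CellTiter-Glo, wait 30 min at room temperature; read luminescence. Concentration-response fitted to Hill equation for AC50.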
Assay [14] is described as follows: Cell Viability - LYMP2-022 (AID 987). Also: nearly all actives have a fitted effect of over 55% in size. Also: potency is read from the fitted curve at half-maximal effect. A digest of the protocol:
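Cells were seeded at 2500 per well, rested 5 hr at 37 C, and treated with titrated compounds for 24 hr at 37 C. Cellular ATP was then quantified by luciferase luminescence, and AC50 values were derived from Hill-modelled concentration-response curves.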

Assay [15] is described as follows: Cell Viability - LYMP2-026 (AID 989). Also: nearly all actives have a fitted effect of over 50% in size. A digest of the protocol: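 Cells are seeded at 2500 per well and held 5 hr at 37 C. Compounds are added in concentration series for 24 hr, then CellTiter-Glo reagent is applied and luminescence read.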
Assay [16] in a line: Cell Viability - LYMP1-002 - Assay at 40 hr (AID 994). Also: nearly all actives have a fitted effect of over 60% in size. Also: potency is read from the fitted curve at half-maximal effect. A digest of the protocol: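 Cells are plated at 2500 per well and rested 5 hr at 37 C. Compounds are added and incubated 40 hr at 37 C. CellTiter-Glo reagent is added for 30 min at room temperature before luminescence is read.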
Assay [17] is described as follows: Cell Viability - LYMP2-025 (AID 976). Also: series mostly up to about 92 µM. A digest of the protocol:
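Acute cytotoxicity is scored as a concentration-dependent fall in intracellular ATP, measured by luciferase luminescence, in human lymphoblastoid LYMP2-025 cells exposed to compound for 24 hours at 37 C. AC50 values come from standard Hill fits.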

Records with an inconclusive call do not appear. Activity calls are given as the source filed them. Unless noted, calls follow the shape of the dose curve; as a rule, active = well fitted cell-killing curve with a large enough effect; inconclusive = small, poorly fitted or top-dose-only effect; inactive = flat fitted curve, though single readings scatter.

As for `CCCCC/C=C/C=C/C=O`, the Potency in assay [1] was 50.1 µM (active); in [2] it was 50.1 µM (active); in assay [3] it was 39.8 µM (active); in assay [4] it was 39.8 µM (active); in assay [5], 50.1 µM (active); in [6] it was 50.1 µM (active). Besides, the Potency in assay [7] is 50.1 µM (active); in assay [8], 79.4 µM (active); in assay [9] it was 39.8 µM (active); in assay [10] it was 50.1 µM (active). For the same molecule, the Potency result in assay [11] was “inactive”. For the same molecule, in assay [12], the molecule was classed as inactive.
Turning to `CC/C(C)=N/O`, the Potency entry in [1], in assay [2], in [3], in [4], in assay [13] and in assay [5] was “inactive” each time. In addition, the Potency entry in assay [6], in assay [8], in assay [9], in assay [14], in assay [10] and in assay [16] was “inactive” throughout. Moreover, the outcome in assay [15] and in assay [12] was inactive.
`Nc1cccc(N)c1`: the Potency entry in assay [1], in assay [2], in assay [3], in assay [4], in assay [13] and in [5] was “inactive” each time. Besides, the Potency entry in [6], in [7], in assay [8], in assay [9], in [14] and in assay [10] was “inactive” each time. For the same molecule, the Potency result in assay [11] and in assay [16] was “inactive” each time. The molecule was called inactive in assay [15] and in assay [12].
Consider `BrC/C=C/CBr`, for which the Potency entry in assay [17], in assay [1], in assay [2], in assay [3], in [4] and in [5] was “inactive” each time. The Potency entry in assay [6], in [7], in assay [8], in [9], in assay [14] and in assay [10] was “inactive” each time. Besides, the Potency result in [11] and in assay [16] was “inactive” each time. The molecule was called inactive in [15] and in [12].
As to `CC(O)COC(C)(C)C` (stereo not drawn), the Potency result in assay [1], in assay [2], in assay [3], in assay [4], in [13] and in assay [5] was “inactive” throughout. Further, the Potency result in [6], in assay [7], in assay [8], in assay [9], in [14] and in assay [10] was “inactive” throughout. Also, the Potency entry in [11] and in assay [16] was “inactive” each time. The molecule was called inactive in assay [15] and in assay [12].
Regarding `O=C(O)c1ccc(CO)o1`, the Potency result in assay [17], in assay [1], in [2], in assay [3], in assay [4] and in assay [6] was “inactive” each time. Further, the Potency result in assay [7], in assay [9], in assay [14] and in assay [11] was “inactive” throughout. In addition, the molecule was classed as inactive in assay [15] and in assay [12].
With `Cc1c(N)cccc1N`, the Potency entry in assay [17], in [1], in assay [3], in assay [4], in assay [13] and in assay [5] was “inactive” throughout. Besides, the Potency entry in [6], in assay [7], in [8], in assay [9], in assay [14] and in assay [10] was “inactive” throughout. Also, the Potency result in assay [11] and in assay [16] was “inactive” in each case. Besides, the molecule was classed as inactive in assay [15] and in assay [12].
In the case of `CC(C)(C)OC=O`, the Potency entry in assay [17], in [1], in [3], in [4], in assay [7] and in assay [11] was “inactive” in each case. In [16], the Potency result is “inactive”. Moreover, in [12], the call was inactive.
Regarding `CC1=C(/C=C/C(C)=C/C=C/C(C)=C\C=O)C(C)(C)CCC1`, the Potency is 50.1 µM (active) in assay [1]; 50.1 µM (active) in assay [2]; 50.1 µM (active) in [3]; 50.1 µM (active) in assay [4]; 39.8 µM (active) in [13]; 63.1 µM (active) in [6]. Further, the Potency in assay [8] was 50.1 µM (active); in assay [14], 39.8 µM (active); in assay [11], 63.1 µM (active); in assay [16] it was 50.1 µM (active). Moreover, the call in assay [12] was inactive.
Turning to `CCC(=O)/C=C/C1C(C)=CCCC1(C)C` (stereo not drawn), the Potency entry in assay [1], in assay [2], in assay [4], in assay [6], in assay [7] and in [8] was “inactive” each time. For the same molecule, the Potency entry in assay [9], in [11] and in assay [16] was “inactive” in each case. In addition, the Potency in [13] was 50.1 µM (active). Besides, the molecule was called inactive in [15] and in assay [12].
As for `COCCOC(=O)c1ccccc1C(=O)OCCOC`, the Potency entry in assay [1], in assay [2], in assay [3], in assay [4], in [13] and in [5] was “inactive” each time. Besides, the Potency result in assay [6], in [7], in [9], in assay [14], in assay [10] and in assay [11] was “inactive” throughout. In [16], the Potency entry is “inactive”. Besides, the call in assay [15] and in [12] was inactive.
